# PubChem BioAssay (NCATS)
# Records with an inconclusive call do not appear. Calls of active or inactive are those of the source. Calls come from the whole dose curve; as a rule, active = well fitted cell-killing curve with a large enough effect; inconclusive = small, poorly fitted or top-dose-only effect, or effect the other way; inactive = no such curve, though single readings can be large or run the other way.
# Assay: qHTS assay to identify small molecule inhibitors of chordoma cells - UCH-1 (AID 1259355); note: nearly all actives have a fitted effect of over 55% in size
# Settings: UCH-1 chordoma viability, CellTiter-Glo, 48 h, combination, with auranofin plus four topoisomerase inhibitors; series mostly up to 46.1 µM; activity, negative = inhibition: at the top concentration
# Outline: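 800 cells/well, overnight attach; compounds pinned at 15 concs, then auranofin/camptothecin/doxorubicin/rubitecan/topotecan combo added; 48hr 37 C, 5% CO2; CellTiter-Glo, 30min RT, luminescence.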
# % is set by controls: 0 for no effect and ±100 for the full control effect; potency is the fitted concentration of half-maximal effect.
SMILES,"activity, negative = inhibition",Potency
CC(=O)c1ccc(S(=O)(=O)NC(=O)NC2CCCCC2)cc1,-2.74% (inactive),–
O=C(O)CCc1nc(-c2ccccc2)c(-c2ccccc2)o1,7.2% (inactive),–
NCCS,-5.73% (inactive),–
CCCCC1C(=O)N(c2ccccc2)N(c2ccccc2)C1=O,–,inactive
Cc1cnc(C(=O)O)c[n+]1[O-],–,inactive
CCN1CCC[C@H]1CNC(=O)c1cc(S(N)(=O)=O)ccc1OC,6.69% (inactive),–
CC(=O)O[C@]1(C(C)=O)CC[C@H]2[C@@H]3C=C(Cl)C4=CC(=O)[C@@H]5C[C@@H]5[C@]4(C)[C@H]3CC[C@@]21C,-23.3% (inactive),–
O=C1NC(=O)C(c2ccccc2)(c2ccccc2)N1,-31.8% (inactive),–
CC[C@]1(O)C[C@@H]2CN(CCc3c([nH]c4ccccc34)[C@@](C(=O)OC)(c3cc4c(cc3OC)N(C)[C@H]3[C@@](O)(C(=O)OC)[C@H](OC(C)=O)[C@]5(CC)C=CCN6CC[C@]43[C@@H]65)C2)C1,–,5.62 µM (active)
CCn1cc(C(=O)O)c(=O)c2ccc(C)nc21,-1.67% (inactive),–
O=C1NCC2(CCN(CCc3ccccc3)CC2)O1,-5.29% (inactive),–
Clc1ccc(Cn2c(CN3CCCC3)nc3ccccc32)cc1,-14.5% [at 20.6 µM] (inactive),–
CCN(CC)CCNC(=O)c1ccc(N)cc1,3.74% (inactive),–
